Shown is part of a subset that was picked to be rich in hits.
Pf apPOL block = Pf-apPOL DNA polymerase inhibition | Recombinant Pf-apPOL, molecular beacon fluorescence, 1.5 h | inhibition, % at 10 µM | hit rate 0.25% among 210,000
mHTT CaM bind = inhibitors of human mutant huntingtin-calmodulin interaction; AlphaScreen His-mHTT/GST-CaM binding, luminescence; P42858; inhibition, % at 15 µM; hit rate 3.6% among 190,000; AID 1671202
Each line names hits and unclear results; the compound was inactive in the other large screens. Rule as the data show it: active = inhibition above about 50%; inactive = the rest.

COc1ccc(NC(=O)c2cccc(Br)c2)c(OC)c1	none
O=C(Nc1ccccc1[N+](=O)[O-])c1cnccn1	none
Cc1cccc(C(=O)Nc2ccc3ncnc(N4CCCCC4)c3c2)c1	none
COc1cccc2c1OC1(CCC(C)CC1)N1N=C(c3ccc(C)o3)CC21 (stereo unspecified)	mHTT CaM bind 85.0
CCOc1ccccc1NS(=O)(=O)c1ccc2[nH]c3c(c2c1)CCCC3	none
CC(NC(=O)CC1Sc2ccccc2NC1=O)C(C)(C)C (stereo unspecified)	none
OCCCc1nc2n(n1)C(c1cccc(Cl)c1)C=C(c1ccc(F)cc1)N2 (stereo unspecified)	none
COc1cc(-c2nc3ccccn3c2N=Cc2cn[nH]c2-c2ccccc2)ccc1O	none
CCCCOc1cccc(C(=O)Nc2nnc(-c3ccco3)o2)c1	mHTT CaM bind 60
COc1cccc(C(=O)N2CCN(Cc3ccc(C)cc3)CC2)c1	none
Cc1ccc(C2=NN(CCC(=O)NCC3CCCO3)C(=O)CC2)cc1 (stereo unspecified)	none
CCN(C)c1nc(-c2cccc(F)c2)c2c(N)n(-c3cccc(F)c3)nc2n1	mHTT CaM bind 57
CC(C)C[C@H]1COc2cccc(N3CCN(Cc4ccccc4F)CC3)c2S(=O)(=O)N1	mHTT CaM bind 80
O=C(c1cccnc1N1CCNC(c2ccccc2)C1)N1CCC(Cc2ccccc2)CC1 (stereo unspecified)	mHTT CaM bind 73
O=C(Cn1cnc([N+](=O)[O-])n1)Nc1cc(Oc2cccc(C(F)(F)F)c2)cc([N+](=O)[O-])c1	mHTT CaM bind 51
CC1CCCC2(C1)C(C#N)=C(SCC(=O)Nc1ccc(Br)cc1)NC(=O)C2C#N (stereo unspecified)	mHTT CaM bind 73
O=C(COc1ccc(F)cc1)N1CC2CC1CC2NS(=O)(=O)c1ccccc1 (stereo unspecified)	none
CC(=O)c1cccc(N=C(N)N)c1	none
CCC(C)NC(=O)c1cc(=O)[nH]c2c(C)cccc12 (stereo unspecified)	none
COc1ccccc1-c1nnc(Sc2ccc(C(F)(F)F)cc2[N+](=O)[O-])n1-c1ccccc1	none (no result: mHTT CaM bind)
O=C1CCN(Cc2ccccc2)CCN1[C@H](CSc1ccccc1)Cc1ccccc1	none
O=c1ccc(-c2ccc(F)cc2)nn1CCc1nc(-c2ccc(F)cc2)no1	mHTT CaM bind 70
COc1ccc(C(=O)N=c2sc3cccc(OC)c3n2C)cc1	none
O=C(CCc1nc2ccccc2n(Cc2c(F)cccc2Cl)c1=O)NCc1ccccc1	mHTT CaM bind 55.0
O=C(Nc1ccccc1F)c1cc([N+](=O)[O-])ccc1Cl	none
Cc1cccc(OCC(=O)N2CCc3c(c(C(=O)NCc4ccc(F)cc4)nn3C)C2)c1	mHTT CaM bind 55
COc1cccc(NC(=O)CN2CCN(C3c4ccccc4-c4ccccc43)CC2)c1	none
Cc1ccnc(NC(c2cccs2)c2ccc3cccnc3c2O)c1 (stereo unspecified)	mHTT CaM bind 100
CCOc1ccc(N2CC(c3nnc(NC(=O)c4ccccc4)o3)CC2=O)cc1 (stereo unspecified)	mHTT CaM bind 82.3
C(=C\c1ccco1)/c1nc2ccccc2[nH]1	none
COc1ccc(C2=CC(c3ccccc3)n3nc(CCCO)nc3N2)cc1 (stereo unspecified)	none
Cc1ccc2c(C)nc(N=C(N)N)nc2c1	none
CCc1nc2sc3c(c2c2nnnn12)CCCC3	none
CC12CCC(C(=O)N(c3ccc(Cl)c(Cl)c3)C1=O)C2(C)C (stereo unspecified)	none
c1cncc(C2Oc3ccccc3C3CC(c4cccs4)=NN32)c1 (stereo unspecified)	none
O=C(C[n+]1cc(Br)cc2ccccc21)c1ccccc1	mHTT CaM bind 60
COc1ccc2nc(NC(=O)COc3cccc(Cl)c3)sc2c1	none
Cc1cc2nn(-c3ccccc3)nc2cc1N	none
Cc1ccnc(Nc2nc(C)c(C(=O)N3CCCC3)s2)c1	none
CCN(Cc1ccccc1)S(=O)(=O)c1ccc(C(=O)Nc2nnc(C3CC3)o2)cc1	mHTT CaM bind 72
Cc1ccc(N2C(=O)S/C(=C\c3ccc(O)cc3)C2=O)cc1	none
CCc1ccc(NC(=O)N2CCC3(CC2)Nc2cc(F)ccc2-n2cccc23)cc1	mHTT CaM bind 72.0
Cc1cc(C)cc(C(=O)Nc2ccc3c(c2)Sc2ncccc2C(=O)N3C)c1	mHTT CaM bind 73
CCCCc1[nH]nc2c1C1(CC[C@H]3COC1O3)C(C#N)=C(N)O2 (stereo partly specified)	none (no result: Pf apPOL block)
O=C(NN1CCOCC1)c1ccc(Br)cc1	Pf apPOL block 56
O=C(Cc1cccs1)Nc1cccc(C(=O)c2ccccc2)c1	none
CNC(=O)C1CN(C(=O)Nc2ccccc2C)CC12CCCC2 (stereo unspecified)	none
O=C(NCCCn1ccnc1)c1cnn2c(C(F)(F)F)cc(-c3ccco3)nc12	none
COc1ccc(-c2cc([C@H]3[C@@H]4C=CCC[C@@]4(C)C(=O)N3Cc3ccccc3)ccc2F)cc1OC	none
Cc1cc(-c2cc(=O)[nH][nH]2)c(C)s1	none (no result: Pf apPOL block)
Cc1cccc(OCC(=O)N2CCCC2c2nc(-c3cccc(Cl)c3)no2)c1 (stereo unspecified)	mHTT CaM bind 78.4
COc1ccc(NC(=O)C2CC(=O)N(CCc3c[nH]c4ccc(C)cc34)C2)cc1 (stereo unspecified)	none
COc1ccccc1/C=C1\SC(=O)N(CNc2cccc(C)c2)C1=O	mHTT CaM bind 58.0
Cc1cc(C)nc(-n2nc(C)c3c2NC(=O)CC3c2ccc3ccccc3c2)n1 (stereo unspecified)	mHTT CaM bind 70
N=C1S/C(=C\c2ccc(-c3cccc(C(=O)O)c3)o2)C(=O)N1c1nonc1N	none
Cc1ccc(N2CCC(NC(=O)Nc3cccc(C)c3C)C2=O)cc1C (stereo unspecified)	none
CCOC(=O)C1C(=O)C=C(c2ccc(F)cc2)CC1c1ccc(F)cc1 (stereo unspecified)	none
CCSc1nnc(NC(=O)CSc2nnc(CNC(=O)c3ccco3)o2)s1	none
Cc1ccc(NC(=O)/C(C#N)=C/c2cc(C)n(-c3cccnc3)c2C)cc1C	mHTT CaM bind 52
O=C(Nc1ccc(Cl)cc1F)N1CCc2c(nc3cc[nH]n3c2=O)C1	none
Cc1nc2c(C(=O)NC3CCCCC3)cnn2c(C)c1Cc1ccccc1Cl	none
COC(=O)c1ccccc1N=NNc1cccc(C(F)(F)F)c1	none (no result: mHTT CaM bind)
O=C(O)CN1CC2([N+](=O)[O-])C=C(C(=O)N3CCOCC3)CC([N+](=O)[O-])(C1)C2 (stereo unspecified)	none
COc1ccc(C2/C=C\CN(C(=O)C3CCCCC3)[C@@H](C)C(=O)N2Cc2ccc(F)cc2)cc1 (stereo partly specified)	none
Brc1ccc(C2=CC(c3ccc(Br)cc3)n3nnnc3N2)cc1 (stereo unspecified)	none
C=CCn1c(=O)c(C(=O)Nc2ccccc2)c(O)c2ccccc21	none
COc1ccc(C(=O)Nc2cccc(SC)c2)cc1	none
COc1ccccc1CCC(=O)N1CCc2c(nc3cc(-c4ccccc4)[nH]n3c2=O)C1	mHTT CaM bind 59
COc1cc(/C=C2\NC(=O)NC2=O)cc(Cl)c1OCc1cccc(C(=O)O)c1	none
COc1ccc(C2=C(CN(C)C)C(c3ccccc3)c3ccccc3O2)cc1 (stereo unspecified)	mHTT CaM bind 71.0
C=CCOc1c(Br)cc(Br)cc1/C=C1\NC(=S)NC1=O	none (no result: Pf apPOL block)
CCOc1ccc2sc(C=NCc3ccc(OC)cc3)c(O)c2c1	mHTT CaM bind 55.0
COc1ccc(O)c(C(=O)C=Cc2ccc3c(c2)OCCCO3)c1	mHTT CaM bind 80
